# Test results reported in PubChem BioAssay (Tox21).
# Inconclusive results are not listed. A call without a number means that no potency is given here. The source made the active and inactive calls. Calls follow the shape of the dose curve; as a rule, active = well fitted curve in the direction sought with a large enough effect in the repeat runs; inconclusive = weak or mixed curves; inactive = no such curve, though single readings can be large; an effect the other way counts as inactive or inconclusive.
# Columns and labels:
# [1] = qHTS assay for identifying genotoxic compounds that show differential cytotoxicity against isogenic chicken DT40 cell lines with known DNA damage response pathways - wild type cell line (AID 743012); also: nearly all actives have a fitted effect of over 60% in size; also: potency is read from the fitted curve at half-maximal effect
# Procedure, shortened: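 Viability of DNA repair-proficient chicken DT40 cells was assessed by CellTiter-Glo luminescence following 40 h compound exposure at 37 C/5% CO2.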
# [2] = qHTS assay for identifying genotoxic compounds that show differential cytotoxicity against isogenic chicken DT40 cell lines with known DNA damage response pathways - Rev3 mutant cell line (AID 743014); also: nearly all actives have a fitted effect of over 55% in size; also: potency is read from the fitted curve at half-maximal effect
# [3] = qHTS assay for identifying genotoxic compounds that show differential cytotoxicity against isogenic chicken DT40 cell lines with known DNA damage response pathways - Rad54/Ku70 mutant cell line (AID 743015); also: nearly all actives have a fitted effect of over 60% in size; also: potency is read from the fitted curve at half-maximal effect
# [4] = qHTS assay to identify small molecule antagonists of the androgen receptor (AR) signaling pathway - cell viability counter screen (AID 743033; also: nearly all actives have a fitted effect of over 45% in size)
# [5] = qHTS assay to identify small molecule antagonists of the androgen receptor (AR) signaling pathway using the MDA cell line - cell viability counter screen (AID 743041; also: nearly all actives have a fitted effect of over 45% in size)
# Procedure, shortened: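 In this qHTS counter assay, fluorescence intensity after CellTiter-Fluor addition indicated viability of MDA-kb2 AR-luc cells given compounds and R1881 for 16 h at 37C.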
# [6] = qHTS assay to identify small molecule antagonists of the glucocorticoid receptor (GR) signaling pathway - cell viability counter screen (AID 720693); also: nearly all actives have a fitted effect of over 55% in size
# [7] = target: Androgen receptor (Homo sapiens) (UniProt P10275); assay: qHTS assay to identify small molecule agonists of the androgen receptor (AR) signaling pathway using the MDA cell line (AID 743040; also: potency is read from the fitted curve at half-maximal effect; nearly all actives have a fitted effect of over 20% in size)
# Chain of Androgen receptor (Homo sapiens) (P10275 whole entry, looked up): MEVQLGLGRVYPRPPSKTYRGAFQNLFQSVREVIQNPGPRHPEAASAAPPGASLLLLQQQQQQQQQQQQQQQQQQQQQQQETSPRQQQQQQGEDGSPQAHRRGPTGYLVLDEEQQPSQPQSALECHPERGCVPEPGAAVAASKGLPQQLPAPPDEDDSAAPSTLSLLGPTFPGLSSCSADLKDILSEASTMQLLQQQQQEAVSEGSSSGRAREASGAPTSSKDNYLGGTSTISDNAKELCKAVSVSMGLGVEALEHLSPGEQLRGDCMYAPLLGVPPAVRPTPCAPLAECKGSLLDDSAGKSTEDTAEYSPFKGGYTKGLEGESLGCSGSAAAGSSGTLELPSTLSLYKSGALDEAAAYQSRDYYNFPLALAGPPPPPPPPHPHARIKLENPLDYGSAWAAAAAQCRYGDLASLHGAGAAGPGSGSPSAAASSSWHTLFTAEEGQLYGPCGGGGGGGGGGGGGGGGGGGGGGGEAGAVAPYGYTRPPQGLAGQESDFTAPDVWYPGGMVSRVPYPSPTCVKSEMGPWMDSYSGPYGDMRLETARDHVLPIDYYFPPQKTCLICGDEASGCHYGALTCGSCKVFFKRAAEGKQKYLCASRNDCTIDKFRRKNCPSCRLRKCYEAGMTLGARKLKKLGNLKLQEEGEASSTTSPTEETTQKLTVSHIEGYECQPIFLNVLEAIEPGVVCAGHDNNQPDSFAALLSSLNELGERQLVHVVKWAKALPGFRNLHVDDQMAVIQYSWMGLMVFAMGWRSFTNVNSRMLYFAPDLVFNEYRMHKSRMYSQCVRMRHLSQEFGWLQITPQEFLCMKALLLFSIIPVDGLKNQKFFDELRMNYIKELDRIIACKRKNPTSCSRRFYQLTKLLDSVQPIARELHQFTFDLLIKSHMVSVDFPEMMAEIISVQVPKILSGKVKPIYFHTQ
# Procedure, shortened: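 Cell-based luciferase reporter: MDA-kb2, MMTV promoter (AR + GR response elements). 16 h compound exposure at 37C; ONE-Glo, 30 min RT, luminescence.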
# [8] = target: Androgen receptor (Homo sapiens) (UniProt P10275); assay: qHTS assay to identify small molecule antagonists of the androgen receptor (AR) signaling pathway using the MDA cell line (AID 743042; also: nearly all actives have a fitted effect of over 55% in size)
# Procedure, shortened: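 MDA-kb2 cells (human breast carcinoma, stably carrying an MMTV-luciferase reporter responsive to AR and GR) were plated at 3,000 cells/well and preincubated 5 hr at 37C, then given compound plus R1881 agonist for 16 h. ONE-Glo luminescence was read.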
SMILES,Potency [1],Potency [2],Potency [3],Potency [4],Potency [5],Potency [6],Potency [7],Potency [8]
O=C1CCC(=O)O1,inactive,inactive,inactive,inactive,inactive,–,–,–
CCCCC(=O)OCC(=O)[C@H]1[C@H](C)C[C@H]2[C@@H]3C[C@H](F)C4=CC(=O)C=C[C@]4(C)[C@@]3(F)[C@@H](O)C[C@@]21C,–,–,–,inactive,inactive,inactive,0.0047 µM (active),inactive
CCN(CC)CCOC(=O)C(Cc1cccc2ccccc12)CC1CCCO1 (stereo unspecified),–,–,inactive,inactive,inactive,inactive,–,–
Cc1ccc(N=Nc2c(O)c(C(=O)O)cc3ccccc23)c(S(=O)(=O)O)c1,–,–,13.3 µM (active),inactive,inactive,inactive,–,–
O=C(CS)Nc1ccccc1,11.9 µM (active),21.1 µM (active),18.8 µM (active),–,–,–,–,–
c1ccc(C(O[C@H]2CCCN(CCc3ccc4c(c3)OCO4)C2)c2ccccc2)cc1,23.7 µM (active),29.8 µM (active),29.8 µM (active),inactive,inactive,–,–,–
